# Laboratory results published in the supplement of paper PMC8728848.
# Many of the other results were omitted from the sample, so the strongest signals are more common in it than they were.
# B1: Gal 1 (Mus musculus), P16045 (protein)
# chain: MACGLVASNLNLKPGECLKVRGEVASDAKSFVLNLGKDSNNLCLHFNPRFNAHGDANTIVCNTKEDGTWGTEHREPAFPFQPGSITEVCITFDQADLTIKLPDGHEFKFPNRLNMEAINYMAADGDFKIKCVAFE
# What was measured:
# Assay in all cases: glycan array binding signal (z-score within array); higher = stronger binding
# Settings in all cases: glycan notation: IUPAC condensed, linker removed
# [1] = molecular target: Gal(b1-4)GlcNAc(b1-3)Gal(b1-4)GlcNAc(b1-3)Gal(b1-4)GlcNAc(b1-2)Man(a1-3)[Gal(b1-4)GlcNAc(b1-3)Gal(b1-4)GlcNAc(b1-3)Gal(b1-4)GlcNAc(b1-2)Man(a1-6)]Man(b1-4)GlcNAc(b1-4)[Fuc(a1-6)]GlcNAc
# Method in brief: (§1)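 From the Consortium for Functional Glycomics database, 3228 arrays were curated, keeping only those whose protein sequence was available. Binding is given as a within-array Z-score averaged across arrays sharing a protein sequence and across linkers. Negative Z-scores can be read as non-binding.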
# [2] = molecular target: Gal(b1-4)GlcNAc(b1-3)Gal(b1-4)GlcNAc(b1-3)Gal(b1-4)GlcNAc(b1-2)[Gal(b1-4)GlcNAc(b1-3)Gal(b1-4)GlcNAc(b1-3)Gal(b1-4)GlcNAc(b1-6)]Man(a1-6)[Gal(b1-4)GlcNAc(b1-3)Gal(b1-4)GlcNAc(b1-3)Gal(b1-4)GlcNAc(b1-2)Man(a1-3)]Man(b1-4)GlcNAc(b1-4)[Fuc(a1-6)]GlcNAc
# Method in brief: as §1
# [3] = molecular target: Gal(b1-4)GlcNAc(b1-3)Gal(b1-4)GlcNAc(b1-3)Gal(b1-4)GlcNAc(b1-3)Gal(b1-4)GlcNAc(b1-2)Man(a1-3)[Gal(b1-4)GlcNAc(b1-3)Gal(b1-4)GlcNAc(b1-3)Gal(b1-4)GlcNAc(b1-3)Gal(b1-4)GlcNAc(b1-2)Man(a1-6)]Man(b1-4)GlcNAc(b1-4)GlcNAc
# Method in brief: as §1
# [4] = molecular target: Gal(b1-4)GlcNAc(b1-3)Gal(b1-4)GlcNAc(b1-3)Gal(b1-4)GlcNAc(b1-3)Gal(b1-4)GlcNAc(b1-2)[Gal(b1-4)GlcNAc(b1-3)Gal(b1-4)GlcNAc(b1-3)Gal(b1-4)GlcNAc(b1-3)Gal(b1-4)GlcNAc(b1-6)]Man(a1-6)[Gal(b1-4)GlcNAc(b1-3)Gal(b1-4)GlcNAc(b1-3)Gal(b1-4)GlcNAc(b1-3)Gal(b1-4)GlcNAc(b1-2)Man(a1-3)]Man(b1-4)GlcNAc(b1-4)[Fuc(a1-6)]GlcNAc
# Method in brief: as §1
# [5] = molecular target: Gal(b1-4)GlcNAc(b1-3)Gal(b1-4)GlcNAc(b1-3)Gal(b1-4)GlcNAc(b1-3)Gal(b1-4)GlcNAc(b1-3)Gal(b1-4)GlcNAc(b1-2)[Gal(b1-4)GlcNAc(b1-3)Gal(b1-4)GlcNAc(b1-3)Gal(b1-4)GlcNAc(b1-3)Gal(b1-4)GlcNAc(b1-3)Gal(b1-4)GlcNAc(b1-6)]Man(a1-6)[Gal(b1-4)GlcNAc(b1-3)Gal(b1-4)GlcNAc(b1-3)Gal(b1-4)GlcNAc(b1-3)Gal(b1-4)GlcNAc(b1-3)Gal(b1-4)GlcNAc(b1-2)Man(a1-3)]Man(b1-4)GlcNAc(b1-4)[Fuc(a1-6)]GlcNAc
# Method in brief: as §1
# [6] = molecular target: Gal(b1-4)GlcNAc(b1-6)[Gal(b1-4)GlcNAc(b1-3)]GalNAc
# Method in brief: as §1
# Gal3S(b1-3)GlcNAc = molecular target: Gal3S(b1-3)GlcNAc
# Method in brief: as §1
# Gal3S(b1-4)Glc6S = molecular target: Gal3S(b1-4)Glc6S
# Method in brief: as §1
# [7] = molecular target: Gal3S(b1-4)[Fuc(a1-3)]GlcNAc6S
# Method in brief: as §1
# GalNAc(b1-4)GlcNAc6S = molecular target: GalNAc(b1-4)GlcNAc6S
# Method in brief: as §1
# [8] = molecular target: GlcNAc(a1-4)Gal(b1-4)GlcNAc(b1-3)Gal(b1-4)GlcNAc(b1-3)Gal(b1-4)GlcNAc
# Method in brief: as §1
# [9] = molecular target: GlcNAc(a1-4)Gal(b1-4)GlcNAc(b1-3)Gal(b1-4)[Fuc(a1-3)]GlcNAc(b1-3)Gal(b1-4)[Fuc(a1-3)]GlcNAc
# Method in brief: as §1
# GlcNAc(b1-3)Fuc = molecular target: GlcNAc(b1-3)Fuc
# Method in brief: as §1
# [10] = molecular target: GlcNAc(b1-3)Gal(b1-4)GlcNAc(b1-3)Gal(b1-4)GlcNAc(b1-2)Man(a1-3)[GlcNAc(b1-3)Gal(b1-4)GlcNAc(b1-3)Gal(b1-4)GlcNAc(b1-2)Man(a1-6)]Man(b1-4)GlcNAc(b1-4)[Fuc(a1-6)]GlcNAc
# Method in brief: as §1
# GlcNAc(b1-3)GalNAc = molecular target: GlcNAc(b1-3)GalNAc
# Method in brief: as §1
# [11] = molecular target: GlcNAc(b1-3)[GlcNAc(b1-6)]GalNAc
# Method in brief: as §1
# Man(a1-6)Man = molecular target: Man(a1-6)Man
# Method in brief: as §1
# [12] = molecular target: Neu5Ac(a2-3)Gal(b1-3)[Neu5Ac(a2-3)Gal(b1-4)]GlcNAc
# Method in brief: as §1
# [13] = molecular target: Neu5Ac(a2-3)Gal(b1-4)GlcNAc
# Method in brief: as §1
# [14] = molecular target: Neu5Ac(a2-3)Gal(b1-4)GlcNAc(b1-3)Gal(b1-4)GlcNAc(b1-2)Man(a1-3)[Neu5Ac(a2-3)Gal(b1-4)GlcNAc(b1-3)Gal(b1-4)GlcNAc(b1-2)Man(a1-6)]Man(b1-4)GlcNAc(b1-4)GlcNAc
# Method in brief: as §1
# [15] = molecular target: Neu5Ac(a2-3)Gal(b1-4)[Fuc(a1-3)]GlcNAc(b1-3)Gal(b1-4)[Fuc(a1-3)]GlcNAc(b1-3)Gal(b1-4)[Fuc(a1-3)]GlcNAc
# Method in brief: as §1
# [16] = molecular target: Neu5Ac(a2-3)Gal6S(b1-4)GlcNAc
# Method in brief: as §1
# [17] = molecular target: Neu5Ac(a2-3)[Neu5Ac(a2-6)]GalNAc
# Method in brief: as §1
# [18] = molecular target: Neu5Ac(a2-6)Gal(b1-4)GlcNAc(b1-2)Man(a1-3)[Neu5Ac(a2-3)Gal(b1-4)GlcNAc(b1-2)Man(a1-6)]Man(b1-4)GlcNAc(b1-4)GlcNAc
# Method in brief: as §1
# [19] = molecular target: Neu5Ac(a2-6)Gal(b1-4)GlcNAc(b1-3)Gal(b1-4)GlcNAc
# Method in brief: as §1
# [20] = molecular target: Neu5Ac(a2-6)Gal(b1-4)GlcNAc(b1-3)Gal(b1-4)GlcNAc(b1-3)[Neu5Ac(a2-6)Gal(b1-4)GlcNAc(b1-3)Gal(b1-4)GlcNAc(b1-6)]GalNAc
# Method in brief: as §1
# [21] = molecular target: Neu5Ac(a2-6)Gal(b1-4)GlcNAc(b1-6)[Gal(b1-3)GlcNAc(b1-3)]Gal(b1-4)Glc
# Method in brief: as §1
# [22] = molecular target: Neu5Ac(a2-6)GlcNAc(b1-4)GlcNAc
# Method in brief: as §1
# Neu5Ac(a2-8)Neu5Ac = molecular target: Neu5Ac(a2-8)Neu5Ac
# Method in brief: as §1
# [23] = molecular target: Neu5Ac(a2-8)Neu5Ac(a2-8)Neu5Ac(a2-3)Gal(b1-4)Glc
# Method in brief: as §1
# [24] = molecular target: Neu5Ac(a2-8)Neu5Ac(a2-8)Neu5Ac(a2-3)[GalNAc(b1-4)]Gal(b1-4)Glc
# Method in brief: as §1
binder,measurement,setting,value
B1,glycan array binding signal (z-score),[1],2.53
same,glycan array binding signal (z-score),[2],3.89
same,glycan array binding signal (z-score),[3],2.54
same,glycan array binding signal (z-score),[4],3.42
same,glycan array binding signal (z-score),[5],3.46
same,glycan array binding signal (z-score),[6],-0.011
same,glycan array binding signal (z-score),Gal3S(b1-3)GlcNAc,2.76
same,glycan array binding signal (z-score),Gal3S(b1-4)Glc6S,0.672
same,glycan array binding signal (z-score),[7],2.69
same,glycan array binding signal (z-score),GalNAc(b1-4)GlcNAc6S,-0.452
same,glycan array binding signal (z-score),[8],-0.404
same,glycan array binding signal (z-score),[9],-0.015
same,glycan array binding signal (z-score),GlcNAc(b1-3)Fuc,-0.43
same,glycan array binding signal (z-score),[10],-0.19
same,glycan array binding signal (z-score),GlcNAc(b1-3)GalNAc,-0.094
same,glycan array binding signal (z-score),[11],-0.292
same,glycan array binding signal (z-score),Man(a1-6)Man,0.23
same,glycan array binding signal (z-score),[12],0.068
same,glycan array binding signal (z-score),[13],-0.256
same,glycan array binding signal (z-score),[14],1.31
same,glycan array binding signal (z-score),[15],-0.083
same,glycan array binding signal (z-score),[16],-0.411
same,glycan array binding signal (z-score),[17],-0.3
same,glycan array binding signal (z-score),[18],-0.219
same,glycan array binding signal (z-score),[19],-0.348
same,glycan array binding signal (z-score),[20],1.13
same,glycan array binding signal (z-score),[21],0.027
same,glycan array binding signal (z-score),[22],-0.34
same,glycan array binding signal (z-score),Neu5Ac(a2-8)Neu5Ac,-0.093
same,glycan array binding signal (z-score),[23],-0.347
same,glycan array binding signal (z-score),[24],-0.144
